# Results: paper PMC12136788
# Changes are numbered by the printed parent chain. Over roughly 5,800 sequences, “enrichment r” has its median near 0.54; the highest 2% begin near 16. Shown is part of a subset that was picked to be rich in the highest values.
# B1: chr12:2800410:2800520:+|CDS|ENSG00000004478|unk|total|mutant (ssRNA)
# RNA: GGGAGUUCUACAGUCCGACGAUCAAAUACAAGCAAGCUUUACUACAGUAUAAGAAGAUCGUGUCUUGGCUGGAAUAUGAGUCCCGUUUUUCCAAUGAGGAAGCACAGAAAGCACAGGCCCUUCGACUGGCCUCUCACCUCAACCAACAGAGGAUUGAGCAUCA
# B2: chr11:46743636:46743700:-|3pUTR|ENSG00000175216|msi1_unk|total|mutant (ssRNA)
# RNA: GGGAGUUCUACAGUCCGACGAUCUUGUAAAAUUGUCCUAAUCUUUCCCCGCUUUUUAACCGUUAAUAUCCGAAACUCUUUAACCGUUUUCCUUUCAGUUUGUGAGCUCUUCUCUGUCGCCCUGAAGGGUCACUGUAUUCUGUACAACAGAGGAUUGAGCAUCA
# B3: chr2:166409664:166409935:-|three_prime_utr|ENSG00000136546|control|control|control (ssRNA)
# RNA: GGGAGUUCUACAGUCCGACGAUCUGUGGUAACAAGCCAAGCUUUUAAUGUCAUUGUUAUGGUUCUUAUAUGUUUCCAAGCAAUAGCCAUGAUGAUAGACACUGAUGUUCAGAGUCUACAAAUGUCCAUUGCUCUCUACUGGAUCAACAGAGGAUUGAGCAUCA
# B4: ENSG00000070961:be:win_5601|3pUTR|ENSG00000070961|bound_else_gene|NA|bound_elsewhere_windowed (ssRNA)
# RNA: GGGAGUUCUACAGUCCGACGAUCGAGGUAGCAUGAUAUGCUGGAAAGCAUAUUAGACUAGGAGUCAAGACCUGGUUUCUAGUCUUGGUUUUGCCAUUAAUGUGCUGCAUGAUCUUGGGAAAAUCAUUUACCCUAAAUAAGGGUCAACAGAGGAUUGAGCAUCA
# B5: chr19:7961171:7961272:-|3pUTR|ENSG00000066044|msi1|FALSE|unique (ssRNA)
# RNA: GGGAGUUCUACAGUCCGACGAUCGGCGGGAUUCCCGCUUCUGAAACUCCCCCUGGAGUCUCACUCCCACACAUGCCCAUAGCUAGCAUUCAACAGAGAACUCUGUCUUAAGCUUCAACUGUGAAAAUGAUGACGGGCUUGUAGCAACAGAGGAUUGAGCAUCA
# B6: chr8:52110837:52113338:-|three_prime_utr|ENSG00000147488|control|control|control (ssRNA)
# RNA: GGGAGUUCUACAGUCCGACGAUCCCCCGGAAUGCAAAGCUCUACUGGAAAGUAUCAAACAGGCAGUGAAGGGUAUCCAUGUGUAGGAUCACAGCGCUGCCGGGCAACAGAAGUUACCAACAGCAGUAAACUCCAGAUGGAUCUCAACAGAGGAUUGAGCAUCA
# B7: ENSG00000107863:be:win_4051|CDS|ENSG00000107863|bound_else_gene|NA|bound_elsewhere_windowed (ssRNA)
# RNA: GGGAGUUCUACAGUCCGACGAUCGUGCAGGAGGAAAGCACAGUAGACUCCCAGCCAGUGCCAAACAUAGAUCAUUUACUCACCAACAUUGGAAGGACAGGAGUCUCCCCAGGAGAUGUAUCAGAUUCAGCUACUAGUGACUCACAACAGAGGAUUGAGCAUCA
# B8: ENSG00000107863:be:win_5501|CDS|ENSG00000107863|bound_else_gene|NA|bound_elsewhere_windowed (ssRNA)
# RNA: GGGAGUUCUACAGUCCGACGAUCCUGUAAACCGGUUAAAACCAAAAUGCUCAGCCCAGGACCUUUCCAUCUCAGACUGGCUGGCCAGGGAACGCCUACGCACCAGUACCUCUGACCUUAGCAGAGGAGAAAUCGGAGAUCCCCCAACAGAGGAUUGAGCAUCA
# B9: chr7:123541454:123541562:-|3pUTR|ENSG00000128609|unk|FALSE|unique (ssRNA)
# RNA: GGGAGUUCUACAGUCCGACGAUCUCCAUAGUGUCAUUUUAUUUUAGUCAUUAUUGAAUUAUACCAUUUACUCUGUUUUCUUAUAGUCUUAAUUUUAUUAUAUUUUGUUGUUACUGUAUUAUAUUUGAAAACCUUCAAAUUAGACAACAGAGGAUUGAGCAUCA
# B10: chr3:15254852:15254953:-|3pUTR|ENSG00000131370|msi1|FALSE|unique (ssRNA)
# RNA: GGGAGUUCUACAGUCCGACGAUCAAACUGUUAAUUCUGUCACAGCCUGUAUAUUUUAGUCAUUUGUAAAUCUCUUCAUACAAUAGUGACUUCUUUUUUGACUGAUACAGUAUCUUAAUUACAAGGUUAUUUUGUACUUGUCUUCAACAGAGGAUUGAGCAUCA
# B11: chr1:93361585:93361687:+|3pUTR|ENSG00000117505|unk|total|mutant (ssRNA)
# RNA: GGGAGUUCUACAGUCCGACGAUCUUUAACUUGCCGUUACCGUUUACUUAUUGUUUUCCGAAUUACUUUUACAUUUUCCCAACCCGAUGGCCCCGAGUCCAACAUUACCUUUUGAGAUGACAUUAUUGUCUCCAUAAUUGAGUGCAACAGAGGAUUGAGCAUCA
# B12: chr5:113594843:113594944:+|3pUTR|ENSG00000047188|msi1|total|mutant (ssRNA)
# RNA: GGGAGUUCUACAGUCCGACGAUCCAACAUAAAAUCUUGAGAACCUUCUACUUUCUCUGGGAAAGCAUUAUACCGUGGUGCAUCCGUUCCGAAAGUCAGCUAUGAUUUUGCCUACCGUUCCCGUUAUCCGCUUUGGGGUUUUCUCAACAGAGGAUUGAGCAUCA
# B13: chr2:216672374:216672548:-|3pUTR|ENSG00000115461|msi1|total|mutant (ssRNA)
# RNA: GGGAGUUCUACAGUCCGACGAUCUUUUUCUUUUUUUUUUUGAAGACAGCAAUAACCACAGUACAUAUUACUGCCGUUCUCUACCGUUUUACAUACAUUCAUACCAUAACUCUGUUCUCUCCUCUUUUUUGUUUUCAACUUUAACAACAGAGGAUUGAGCAUCA
# B14: chr10:16593140:16593241:-|3pUTR|ENSG00000148484|unk|FALSE|unique (ssRNA)
# RNA: GGGAGUUCUACAGUCCGACGAUCUUAUUUUUCUUUUCACUCUCUUUCUAAUGCUUCCCACCUUACCUUUUAGAUUCUUUUGCUAGGUGGGAGAUUGUUAUAAGGUCUUUAAACCAUUUCCAUUUGUUUCUUUAACAUUACCAACAACAGAGGAUUGAGCAUCA
# B15: chr1:93361585:93361687:+|3pUTR|ENSG00000117505|unk|FALSE|unique (ssRNA)
# RNA: B11 RNA with C33U, C34A, C39U, C40A, C57U, C58A, C83U, C84A, C92U, C93A
# B16: chr5:113594843:113594944:+|3pUTR|ENSG00000047188|msi1|FALSE|bound_elsewhere (ssRNA)
# RNA: GGGAGUUCUACAGUCCGACGAUCCAACAUAAAAUCUUGAGAACCUUCUACUUUCUCUGGGAAAGCAUUAUAUAGUGGUGCAUUAGUUUAGAAAGUCAGCUAUGAUUUUGCCUAUAGUUCUAGUUAUUAGCUUUGGGGUUUUCUCAACAGAGGAUUGAGCAUCA
# B17: chr2:216672374:216672548:-|3pUTR|ENSG00000115461|msi1|FALSE|unique (ssRNA)
# RNA: B13 RNA with C73U, C74A, C83U, C84A
# B18: chr10:117282838:117282939:-|3pUTR|ENSG00000165650|unk|FALSE|bound_elsewhere (ssRNA)
# RNA: GGGAGUUCUACAGUCCGACGAUCCCCCUUGUGUUAUUUUUCUUCCUCUUGGUUUUUGAAUUAGUGUUAAAUAGAAUACUGUCUAGAUUCUUAAAAUAUUUUCAUUUCCAUCAUGGUUAUAACAAAUUUGCUGCAUGCCCAAACCAACAGAGGAUUGAGCAUCA
# B19: chr10:30313878:30313980:-|CDS|ENSG00000107951|unk|FALSE|unique (ssRNA)
# RNA: GGGAGUUCUACAGUCCGACGAUCUGUUUUUAUAUUUAAGCCCUUCAUGUACUUACUCAUUUUUUCUUCUGUGUAAUAAUCUAUAGGGAAGGGAGCAAAACAAACCUGAUUCUUCUCCUCUGUACAUUCAGAAUCCAUUUGAAACAACAGAGGAUUGAGCAUCA
# B20: ENSG00000165219:stop:overlap|stop_codon|ENSG00000165219|stop_codon|NA|stop_codon (ssRNA)
# RNA: GGGAGUUCUACAGUCCGACGAUCUACCUAUAGGUAAAGAGAAUUUCUCGUAUUGGAGCUUUCUCUUAAAUCUAAUAUUUCAUUAGCCUUUGUUAUUGCUGAGUGUUUUGGAACAUAUGUUUAAGUACUUGGGAAAGUCUUUCUCAACAGAGGAUUGAGCAUCA
# B21: ENSG00000079335:stop:overlap|stop_codon|ENSG00000079335|stop_codon|NA|stop_codon (ssRNA)
# RNA: GGGAGUUCUACAGUCCGACGAUCUUGGUGGAAAUCUUUCAAAAACACAAAACAUGGAACGAUUUGGAGAGGUAAGUUUUCCCUAGGAGAUUCUAUCUUCUUAAAACUGAUGUUCUGCAUUUGUUUCUCAGUUGGACCUAUAUACAACAGAGGAUUGAGCAUCA
# B22: chr9:34635388:34635489:-|3pUTR|ENSG00000147955|msi1|FALSE|unique (ssRNA)
# RNA: GGGAGUUCUACAGUCCGACGAUCGGGAUAUCCAUGCUUAUGUAUCCAAACACAGAGACCCAUGGGAACAAAUGAGACACAUAUAGAUACUGAGACCUGUGUGUACAGUAGGACCAUGCACUCACACCCAUCUGGAGAGGGAGCCAACAGAGGAUUGAGCAUCA
# Biological target: MSI1 full-length (mouse, UniProt Q61474 1-362)
# Sequence (Q61474 whole entry): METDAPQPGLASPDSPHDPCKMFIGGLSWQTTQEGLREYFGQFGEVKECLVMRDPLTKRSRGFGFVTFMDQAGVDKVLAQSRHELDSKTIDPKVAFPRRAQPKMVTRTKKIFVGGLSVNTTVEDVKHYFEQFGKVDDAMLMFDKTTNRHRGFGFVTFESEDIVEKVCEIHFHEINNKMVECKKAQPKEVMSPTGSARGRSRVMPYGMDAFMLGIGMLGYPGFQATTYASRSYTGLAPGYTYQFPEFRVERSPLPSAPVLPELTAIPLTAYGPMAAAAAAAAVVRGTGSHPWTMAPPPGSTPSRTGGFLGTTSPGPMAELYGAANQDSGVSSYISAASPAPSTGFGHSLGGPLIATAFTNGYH
# Assay: nsRBNS (natural sequence RNA bind-n-seq); RBNS binding buffer (assumed for nsRBNS): 25 mM Tris pH 7.5, 150 mM KCl, 3 mM MgCl2, 0.01% Triton X-100, 500 ug/ml BSA, 20 U/ml SUPERase-In, 4 C; UNK is unkempt and MSI1 is Musashi-1; names of the RNAs are library labels; protein concentration not given here; high values mean tight binding
row,Binder,binding signal
1,B1,0.381 enrichment R
2,B2,0.866 enrichment R
3,B3,0.263 enrichment R
4,B4,0.263 enrichment R
5,B5,0.313 enrichment R
6,B6,0.319 enrichment R
7,B7,1.93 enrichment R
8,B8,0.497 enrichment R
9,B9,42.9 enrichment R
10,B10,0.848 enrichment R
11,B11,1.55 enrichment R
12,B12,0.394 enrichment R
13,B13,7.36 enrichment R
14,B14,10.5 enrichment R
15,B15,56.8 enrichment R
16,B16,31.3 enrichment R
17,B17,21.2 enrichment R
18,B18,3.9 enrichment R
19,B19,1.04 enrichment R
20,B20,1.03 enrichment R
21,B21,4.56 enrichment R
22,B22,0.728 enrichment R
